CYP2C19 activ: increases human CYP2C19 enzyme activity. P33261. recombinant CYP2C19, luciferin-H EGE luminescence; stronger effect = higher value; 0 = fully inhibited enzyme, 1 = untreated enzyme. activation factor at 5 µM. 96,000 tested, under 10 active;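 active = activation factor of at least 2 at 5 µM in the primary screen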
Target sequence (P33261 whole entry, looked up): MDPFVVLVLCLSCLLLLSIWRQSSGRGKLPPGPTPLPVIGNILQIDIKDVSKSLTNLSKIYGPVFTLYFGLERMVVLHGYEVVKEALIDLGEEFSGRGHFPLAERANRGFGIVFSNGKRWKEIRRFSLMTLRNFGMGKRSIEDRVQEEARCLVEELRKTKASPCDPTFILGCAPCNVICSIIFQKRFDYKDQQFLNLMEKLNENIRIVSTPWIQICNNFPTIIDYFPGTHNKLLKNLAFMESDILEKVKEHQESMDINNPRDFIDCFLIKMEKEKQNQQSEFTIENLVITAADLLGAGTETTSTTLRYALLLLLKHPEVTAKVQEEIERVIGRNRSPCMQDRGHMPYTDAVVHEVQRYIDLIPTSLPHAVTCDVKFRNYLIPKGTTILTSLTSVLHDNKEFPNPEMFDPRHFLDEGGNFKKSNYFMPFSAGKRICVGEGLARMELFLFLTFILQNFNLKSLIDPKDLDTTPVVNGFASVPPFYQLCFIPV
Mac1 fbg inh: inhibitors of human CD11b/CD18 binding to fibrinogen; K562 CD11b/CD18 adhesion to fibrinogen, ATPlite luminescence; Mn2+ added to activate the integrin; P05107+P11215; actives 0.54% (n = 93,000); inhibition, % at 10 µM;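 active = primary inhibition of 50% or more at 10 µM, then 40% or more on retest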
CD11b adhes enh: enhancers of human CD11b/CD18 binding to fibrinogen; K562 CD11b/CD18 adhesion to fibrinogen, ATPlite luminescence; activation, % at 10 µM; actives 0.07% (n = 93,000); AID 1499;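 active = 10 µM primary screen giving 50% or more activity, confirmed by 40% or more on retest at that dose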
CYP2C9 act: CYP2C9 (human) activation; P11712; recombinant CYP2C9, luciferin-H conversion, luminescence; stronger effect = higher value; factor 1 = untreated enzyme, 0 = blocked; activation factor at 5 µM; actives 1.4% (n = 96,000);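 active = activation factor of 2 or more for CYP2C9 at a 5 µM dose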
CYP2C19 inhib: human CYP2C19 inhibition; P33261; CYP2C19 Supersomes, luciferin-H EGE luminescence, 30 min; inhibition, % at 5 µM; actives 21% (n = 96,000); AID 778;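 active = CYP2C19 inhibition above a set limit at 5 µM in the primary screen, cut at about 50% in these data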
CYP2C9 inh: blocks human cytochrome P450 2C9. P11712. CYP2C9 Supersomes, luciferin-H conversion, luminescence. inhibition, % at 5 µM. actives 20% (n = 96,000);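 active = blocking of liver enzyme CYP2C9 beyond about 50% at 5 µM, limit read from the data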
Large screens that a line does not name were inactive. In the library only some 28% were active in any assay of this set; here they are far more common.

CS(=O)(=O)N(CC(=O)NCCSc1ccc(Cl)cc1)c1ccc2c(c1)OCO2	CYP2C19 inhib 69.0, CYP2C9 inh 61.7
Cc1ccc(C(=O)N2CCCC(c3nc4c(nnn4Cc4ccccc4)c(=O)[nH]3)C2)cc1 (configuration not stated)	none
Cc1ccc(C(=O)CSc2nnc(-c3ccccc3N)n2C)cc1	none
CCCn1c(=O)c2ccccc2n2c(SCC(=O)c3ccc(F)cc3)nnc12	none
Cc1ccc(S(=O)(=O)n2nc(-c3ccc(Cl)cc3)nc2NCc2ccco2)cc1	CYP2C19 inhib 67.7
COc1ccc(-n2nc3c(c2NC(=O)C24CC5CC(CC(C5)C2)C4)CS(=O)C3)cc1 (configuration not stated)	CYP2C9 act 2.4
COCCn1c(SCc2c(F)cccc2Cl)nc2c1c(=O)[nH]c(=O)n2C	none
CCN(CC)c1ccc(NC(=O)CN2CCN(c3ccccc3F)CC2)cc1	CYP2C19 inhib 55.2 (no result: Mac1 fbg inh, CD11b adhes enh)
CCOC(=O)CNC(c1ccccc1)c1cc(Br)ccc1NC(=O)OCC (configuration not stated)	CYP2C9 inh 56.4 (no result: Mac1 fbg inh, CD11b adhes enh)
CCNc1nc(NCC)n2c(SCc3ccc(F)cc3)nnc2n1	CYP2C19 inhib 96
O=C(CSc1nnc(Cn2nnc3ccccc32)o1)N(Cc1ccc(Cl)cc1)c1ccccc1	none
CCC1=NNc2cccc3c(OC)ccc1c23	none
CCOCCn1c(N2CCN(c3ccc(OC)cc3)CC2)nc2c1c(=O)n(C)c(=O)n2C	none
COc1cnc(SCc2ccc(Cl)cc2Cl)nc1Cl	none
Cc1ccc(S(=O)(=O)N(c2nc(N(C)C)nc(N(C)C)n2)n2cnnc2)cc1	CYP2C9 inh 54
Cc1cc(NC(=O)c2ccco2)ncc1NC(=O)Cc1ccccc1	none
CCCCOC(=O)Nc1cccc(C(C)=O)c1	none
COC(=O)CSc1nnc(-c2ccoc2C)n1-c1ccc(OC)cc1	none
Fc1ccccc1Cc1nnc2n1N=C(c1ccc(Cl)cc1)CS2	CYP2C9 inh 56.1
O=C(N/N=C/c1c[nH]c2c1ccc1ccccc12)c1ccc([N+](=O)[O-])cc1	none (no result: CYP2C19 activ, CYP2C9 act, CYP2C19 inhib, CYP2C9 inh)
CC(=O)c1cccc(NC(=O)N2CCCC2C(=O)Nc2ccccc2C)c1 (configuration not stated)	CYP2C9 inh 55.7
COc1ccccc1NC(=O)Cn1nc(-c2ccc(Cl)cc2)c2ccccc2c1=O	CYP2C9 inh 70
O=C(NCCNC1CCN(Cc2ccccc2)CC1)c1cccs1	none
CCOC(=O)c1sc(=S)n(-c2ccccc2Cl)c1SC	none
O=C1C2C3c4ccccc4C(c4ccccc43)C2C(=O)N1c1nc(-c2ccccc2)cs1 (configuration not stated)	CYP2C9 inh 62.0 (no result: Mac1 fbg inh, CD11b adhes enh)
COc1ccc(N(CC(=O)NCc2ccccc2)S(=O)(=O)c2c(C)noc2C)cc1	CYP2C19 inhib 91
O=C(c1ccc(Br)o1)N1CCN=C1SCc1cccnc1	CYP2C19 inhib 89, CYP2C9 inh 64
Cc1ccc(C)c(C(=O)c2c(C)nc3sccn23)c1	CYP2C19 inhib 94.8
Cn1c(=O)c2c(-c3cccc(F)c3)c3c(nc2n(C)c1=O)-c1ccccc1C3O (configuration not stated)	none (no result: Mac1 fbg inh, CD11b adhes enh)
C=CCn1c(SCC(=O)c2ccc(OC)cc2)nnc1C(C)NC(=O)c1cccs1 (configuration not stated)	none
O=C1CCCC2=C1C(c1cccs1)Nc1ccc3ncccc3c12 (configuration not stated)	CYP2C19 inhib 95, CYP2C9 inh 94 (no result: Mac1 fbg inh, CD11b adhes enh)

Screening results (PubChem)
